Compound activity as filed in PubChem BioAssay.
Rows were chosen to be rich in hits. Some 1.5% of all compounds tested hit in one or more screens of this group.
eIF4E-4G inh – eIF4E–eIF4G protein interaction inhibitors, primary screen, biochemical, uHTS, TR-FRET, eIF4GI fragment; Eukaryotic translation initiation factor 4E (Mus musculus) + Eukaryotic translation …; TR-FRET eIF4E-eIF4GI(517-606) binding, 2 h; 220,000 tested, 0.37% active; inhibition, % at 21.7 µM;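 active = inhibition above about 30%, limit read from the data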
Target sequence (P63073 whole entry, looked up, the tested form may be a part): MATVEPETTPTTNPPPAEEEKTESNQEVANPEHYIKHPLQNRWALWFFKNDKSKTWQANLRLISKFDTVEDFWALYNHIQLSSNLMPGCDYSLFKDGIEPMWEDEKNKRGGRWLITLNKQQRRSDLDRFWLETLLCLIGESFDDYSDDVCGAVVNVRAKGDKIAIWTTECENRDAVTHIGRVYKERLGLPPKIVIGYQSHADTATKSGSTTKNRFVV
Target sequence (Q04637 whole entry, looked up, the tested form may be a part): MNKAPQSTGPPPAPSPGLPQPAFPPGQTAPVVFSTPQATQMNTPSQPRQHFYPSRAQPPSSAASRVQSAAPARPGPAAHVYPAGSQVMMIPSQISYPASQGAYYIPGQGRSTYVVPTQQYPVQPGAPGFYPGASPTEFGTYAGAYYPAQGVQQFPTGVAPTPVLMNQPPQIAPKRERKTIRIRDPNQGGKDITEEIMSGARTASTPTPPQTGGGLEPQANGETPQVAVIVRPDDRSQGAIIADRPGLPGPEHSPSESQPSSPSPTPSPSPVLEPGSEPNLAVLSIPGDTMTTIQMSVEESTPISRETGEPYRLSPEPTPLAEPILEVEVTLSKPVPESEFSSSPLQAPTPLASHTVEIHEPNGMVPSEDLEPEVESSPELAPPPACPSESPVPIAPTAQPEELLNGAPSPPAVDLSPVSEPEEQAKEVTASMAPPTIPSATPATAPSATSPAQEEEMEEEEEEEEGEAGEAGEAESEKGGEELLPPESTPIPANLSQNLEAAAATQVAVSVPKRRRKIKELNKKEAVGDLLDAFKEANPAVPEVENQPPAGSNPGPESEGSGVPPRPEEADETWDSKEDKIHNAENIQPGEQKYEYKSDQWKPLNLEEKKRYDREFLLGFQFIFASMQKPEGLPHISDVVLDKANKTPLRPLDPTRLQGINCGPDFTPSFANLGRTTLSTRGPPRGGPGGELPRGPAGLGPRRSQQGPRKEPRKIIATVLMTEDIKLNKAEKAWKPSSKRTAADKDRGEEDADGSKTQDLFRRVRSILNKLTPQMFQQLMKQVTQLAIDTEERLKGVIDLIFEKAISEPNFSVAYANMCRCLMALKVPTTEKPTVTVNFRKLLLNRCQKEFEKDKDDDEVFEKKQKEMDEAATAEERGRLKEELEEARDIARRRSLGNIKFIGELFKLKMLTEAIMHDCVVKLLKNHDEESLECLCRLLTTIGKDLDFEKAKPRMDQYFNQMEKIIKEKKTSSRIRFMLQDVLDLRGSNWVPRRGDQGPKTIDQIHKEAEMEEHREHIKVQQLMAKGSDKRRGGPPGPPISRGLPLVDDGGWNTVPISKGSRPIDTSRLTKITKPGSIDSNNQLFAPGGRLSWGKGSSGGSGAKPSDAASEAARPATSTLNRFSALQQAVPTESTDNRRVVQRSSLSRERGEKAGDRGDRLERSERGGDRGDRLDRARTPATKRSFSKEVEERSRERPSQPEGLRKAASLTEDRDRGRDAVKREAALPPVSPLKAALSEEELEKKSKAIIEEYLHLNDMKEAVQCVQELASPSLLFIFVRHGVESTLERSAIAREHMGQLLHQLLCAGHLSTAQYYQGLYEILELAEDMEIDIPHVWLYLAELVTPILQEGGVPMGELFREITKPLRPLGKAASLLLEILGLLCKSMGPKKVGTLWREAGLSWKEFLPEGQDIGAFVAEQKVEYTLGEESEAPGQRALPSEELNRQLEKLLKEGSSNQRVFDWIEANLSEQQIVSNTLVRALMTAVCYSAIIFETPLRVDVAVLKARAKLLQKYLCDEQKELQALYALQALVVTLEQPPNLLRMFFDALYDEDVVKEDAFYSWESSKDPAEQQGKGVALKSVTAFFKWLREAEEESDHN
PABP polyA inh – PABP poly(A) RNA binding inhibitors, primary screen, biochemical, fluorescence polarization, uHTS; Polyadenylate-binding protein 1 (Homo sapiens), P11940; calls only at 35 µM; 290,000 tested, 1% active;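 also: calls also rest on retests at 20 µM and on dose response follow-up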
eIF4H FP inh – human eIF4H binding inhibitors, primary screen, translation initiation inhibitor project, biochemical, uHTS, fluorescence polarization; AID 2012, 2009; 290,000 tested, 0.94% active; inhibition, % at 35 µM; Eukaryotic translation initiation factor 4H (Homo sapiens), Q15056; eIF4H fluorescence polarization binding assay;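 also: calls also rest on retests at 20 µM and on dose response follow-up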
PABP1 MLLE inh – inhibitors of PABP1 MLLE–PAM2 peptide binding, primary screen, biochemical, fluorescence polarization, FITC-PAM2, GST-MLLE; Polyadenylate-binding protein 1 (Homo sapiens), P11940; inhibition, % at 20 µM; 360,000 tested, 0.36% active; AID 588489, 2011; in the data active = inhibition above about 35%, passing the limit was not always enough
Of the large screens only hits and unclear results are named; the others gave an inactive call; [ ] = dose if it differs, or a comment. Unless noted, no rule for the calls is given here.

COc1c(S(=O)(=O)NCCCN2CCOCC2)ccc(Cl)c1Cl	eIF4E-4G inh 86.2, PABP1 MLLE inh 44.6
Cc1noc(C)c1Cn1c(C)c(C(=O)NCc2ccc3c(c2)OCCO3)sc1=O	none (no result: eIF4E-4G inh, PABP polyA inh, eIF4H FP inh)
Cc1c2ccccc2nc2c(F)c(NC(C)C)c(F)c(F)c12	PABP polyA inh active, eIF4H FP inh 82
COCCN=c1scc(-c2ccco2)n1/N=C/c1ccc(O)c(O)c1O	eIF4E-4G inh 45, PABP polyA inh active, eIF4H FP inh inconclusive
O=C(/C=C/[C@H]1O[C@@H](n2cnc3c(NC(=O)c4ccccc4)ncnc32)[C@H](O)[C@@H]1O)NCC(c1ccccc1)c1ccccc1	none (no result: eIF4E-4G inh, PABP polyA inh, eIF4H FP inh)
O=C(NC1CCN(Cc2ccccc2)CC1)c1ccc(CS(=O)c2ccccc2Cl)o1 (configuration not stated)	none (no result: eIF4E-4G inh, PABP polyA inh, eIF4H FP inh)
Cc1cccc(C)c1NC(=O)CSc1nnc(-c2ccco2)c(-c2ccco2)n1	PABP polyA inh active, eIF4H FP inh 100
N#C/C(=C(/O)COC(=O)c1ccccc1O)c1nc2ccccc2s1	PABP polyA inh active
Cn1nc(C(F)(F)F)cc1-c1ccc(/C=C(\C#N)C(=O)c2ccccc2)s1	PABP polyA inh active
Cc1ccsc1C(=O)N1CCC1(C)C(=O)Nc1ccc2c(c1)OCCO2 (configuration not stated)	none (no result: eIF4E-4G inh, PABP polyA inh, eIF4H FP inh)
CCN(CC)c1ccc(C=C(c2nnnn2-c2ccc(C)cc2)c2nnnn2-c2ccc(C)cc2)cc1	eIF4H FP inh 53.3
c1ccc(OCCNc2ccn3nc(-c4ccco4)cc3n2)cc1	none (no result: eIF4E-4G inh, PABP polyA inh, eIF4H FP inh)
COc1ccc(NC(=O)C[C@H]2C(=O)N(C3CCCCC3)C[C@@H]2CSC)cc1	none (no result: eIF4E-4G inh, PABP polyA inh, eIF4H FP inh)
c1csc(-c2nnsc2-c2nc3ccccc3[nH]2)c1	PABP polyA inh active, eIF4H FP inh 69
Cc1cc(C)c2c(CN3CCN(c4ccccc4F)CC3)cc(=O)oc2c1	none (no result: eIF4E-4G inh, PABP polyA inh, eIF4H FP inh)
NS(=O)(=O)c1ccc(NC(=O)C2Cc3ccccc3CN2C(=O)c2ccco2)cc1 (configuration not stated)	PABP polyA inh active, eIF4H FP inh 70.2 (no result: eIF4E-4G inh)
COc1cc2c(cc1OC)C(c1ccccc1O)N(C1CC(=O)N(c3ccccc3)C1=O)CC2 (configuration not stated)	PABP1 MLLE inh 40
Cc1ccc(C2=NC(=O)/C(=C/c3cc(O)c(O)c(Br)c3)S2)cc1	PABP polyA inh active, eIF4H FP inh 56.4
CC(C)C(C(=O)O)N1C(=O)C2C3CCC(C3)C2C1=O (configuration not stated)	none (no result: eIF4E-4G inh, PABP polyA inh, eIF4H FP inh)
CC(=O)Nc1cncc(-c2cnn(CC(C)C)c2)n1	none (no result: eIF4E-4G inh, PABP polyA inh, eIF4H FP inh)
CCOC(=O)CSc1nc2ccsc2c(=O)[nH]1	PABP polyA inh active
Cc1ccc(S(=O)(=O)N(C)C[C@@H]2OCc3cnnn3CCCC(=O)N([C@@H](C)CO)C[C@@H]2C)cc1	none (no result: eIF4E-4G inh, PABP polyA inh, eIF4H FP inh)
Cc1ccc(-c2nnc(SCC(=O)Nc3sc(C)c(C)c3C#N)n2C)cc1	none
CCc1nc2c(OCC(=O)c3ccc(Cl)cc3Cl)cccn2c1N(C=O)Cc1ccccc1	none (no result: eIF4E-4G inh, PABP polyA inh, eIF4H FP inh)
CCCc1n(CC(O)COC2CCCCC2)c2ccccc2[n+]1C (configuration not stated)	PABP polyA inh active
COc1ccc(-n2sc3ccc(F)cc3c2=O)cc1	PABP1 MLLE inh 41 (no result: eIF4E-4G inh, PABP polyA inh, eIF4H FP inh)
COc1c(C)cc(C(O)c2ncc(-c3ccccc3C)[nH]2)cc1C (configuration not stated)	none (no result: eIF4E-4G inh, PABP polyA inh, eIF4H FP inh)
CSc1ccc(/C=N/Nc2cccc(C(=O)O)c2)cc1	eIF4E-4G inh 35
CC(=O)Nc1ccc2c(c1)OCCO2	none (no result: eIF4E-4G inh)
Cc1ccc(N2CC(C(=O)NC3CCCCCC3)CC2=O)cc1 (configuration not stated)	none (no result: eIF4E-4G inh, PABP polyA inh, eIF4H FP inh)
C[C@@H]1CN([C@@H](C)CO)C(=O)c2cc(NS(=O)(=O)c3ccc(F)cc3)ccc2O[C@@H](C)CCCCO[C@H]1CN(C)C(=O)NC1CCCCC1	none (no result: eIF4E-4G inh, PABP polyA inh, eIF4H FP inh)
O=C(Nc1nc2ccsc2c(=O)s1)c1ccco1	eIF4H FP inh 64
CC(C)(O)C1Cc2cc(/C=C/C(=O)O)c(O)cc2O1 (configuration not stated)	eIF4E-4G inh 61.9
Cc1cc(-c2n[nH]c(=S)n2/N=C/C=C/c2ccco2)n[nH]1	PABP polyA inh active, eIF4H FP inh 93.4
O=C1c2ccccc2C(=O)N1/N=C/c1ccc(O)c(O)c1O	eIF4E-4G inh 98, PABP polyA inh active, eIF4H FP inh 98
CC1CCc2c(sc(NC(=O)c3ccc(Cn4cc([N+](=O)[O-])cn4)o3)c2C#N)C1 (configuration not stated)	PABP polyA inh active, eIF4H FP inh 76
Nc1ccccc1NC1=CC(=O)CC(c2ccccc2)C1 (configuration not stated)	none (no result: PABP1 MLLE inh)
Cc1ccc(S(=O)(=O)N2C[C@H]3C(=O)C[C@@H](c4ccccc4)N(S(=O)(=O)c4cccc(C)c4)[C@H]3C[C@H]2c2ccccc2)cc1	none (no result: eIF4E-4G inh, PABP polyA inh, eIF4H FP inh)
c1ccc2nc3[nH]cnc3nc2c1	PABP1 MLLE inh 49
CCOc1cc(/C=C2/C(=O)ON=C2C)ccc1OCc1ccccc1	PABP polyA inh active, eIF4H FP inh inconclusive (no result: PABP1 MLLE inh)
CC(C)(C)c1ccc(C(=O)Nc2ccc(S(N)(=O)=O)cc2)cc1	PABP polyA inh active, eIF4H FP inh 62
O=C(O)C/C(=C\c1ccc2c(c1)OCO2)c1nc2ccccc2s1	none (no result: eIF4E-4G inh)
O=C(OCc1ccccc1)N1CCC2CC1c1ccc(N3CCNCC3)cc12 (configuration not stated)	none (no result: eIF4E-4G inh, PABP polyA inh, eIF4H FP inh)
Oc1ccc(/C=N/N2CCCCC2)c(O)c1O	none (no result: eIF4E-4G inh)
c1ccc(COc2ccc(OCCCn3cncn3)cc2)cc1	none
CCCNC(=O)c1cc2c(c(-c3cccc(-c4ccc(F)cc4)c3)n1)[C@H](CCO)N(S(=O)C(C)(C)C)C2 (some centres not stated)	none (no result: eIF4E-4G inh, PABP polyA inh, eIF4H FP inh)
O=[N+]([O-])c1cc(CN2CCOCC2)c2cccnc2c1O	eIF4E-4G inh 33, eIF4H FP inh inconclusive (no result: PABP1 MLLE inh)
CC(C)OC(=O)c1nn2c(C(F)(F)F)cc(-c3ccc(Br)o3)nc2c1Br	PABP polyA inh active, eIF4H FP inh 44
COc1cc(F)ccc1-c1csc(C(O)(c2ccccc2)C(F)(F)F)n1 (configuration not stated)	none (no result: eIF4E-4G inh, PABP polyA inh, eIF4H FP inh)
CC1=C(C(=O)N(C)C)CC(CC(=O)NCCCN(C)C)C(=O)N1Cc1ccc(F)cc1 (configuration not stated)	none (no result: eIF4E-4G inh, PABP polyA inh, eIF4H FP inh)
C#CCOCCOCCOCCNc1nc(N2CCN(C(=O)[C@H]([C@@H](C)CC)n3cc([C@@H](N)CO)nn3)CC2)nc(N2CCN(C(=O)[C@H]([C@@H](C)CC)n3cc([C@@H](N)CO)nn3)CC2)n1	none (no result: PABP1 MLLE inh)
Cc1ccccc1N=Nc1ccc(O)c2ncccc12	none
CCN(CC)c1ccc(/C=C2\CCC(/C=C(/C#N)C(=O)Nc3ccccc3F)=C2N2CCOCC2)cc1	none (no result: eIF4E-4G inh, PABP polyA inh, eIF4H FP inh)
Cc1sc(NC(=O)CSc2nnc(-c3ccc(F)cc3)o2)c(C#N)c1C	PABP polyA inh active, eIF4H FP inh 66
Cc1ccccc1NC(=O)c1ccc(Cn2cc([N+](=O)[O-])cn2)o1	none
Cc1cc2oc(=O)cc(CN3CCN(c4ccc(Cl)c(Cl)c4)CC3)c2cc1Cl	none (no result: eIF4E-4G inh, PABP polyA inh, eIF4H FP inh)
O=C(Nc1ccc(N2CCOCC2)c(S(=O)(=O)Nc2ccc(Cl)cc2)c1)c1ccc(=O)[nH]n1	none (no result: eIF4E-4G inh, PABP polyA inh, eIF4H FP inh)
CCCN(CCC)C(=S)NC(=O)c1ccc(-c2ccccc2)cc1	PABP1 MLLE inh 38.8
COc1ccc(NC(=O)c2ccc(N3C(=O)C4CC=C(Cl)CC4C3=O)cc2)cc1 (configuration not stated)	none (no result: eIF4E-4G inh)
